PubChem BioAssay (Tox21)
Inconclusive results are not listed. Where a call stands in place of a potency, no number is given. Values without a mark were called inactive. The source made the active and inactive calls. Unless noted, calls come from the whole dose curve; as a rule, active = well fitted curve in the direction sought with a large enough effect in the repeat runs; inconclusive = weak or mixed curves; inactive = no such curve, though single readings can be large; an effect the other way counts as inactive or inconclusive.

Experiments:
[1] = qHTS assay to identify small molecule antagonists of the thyroid receptor (TR) signaling pathway - cell viability counter screen (AID 743064); note: nearly all actives have a fitted effect of over 50% in size; note: potency is the fitted concentration of half-maximal effect
Summary of the method: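 Same-well viability check: GH3.TRE-Luc cells stimulated with 1 nM T3 alongside test compound for 23.5 h, followed by CellTiter-Fluor fluorescence.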

[2] = qHTS assay to identify small molecule antagonists of the thyroid receptor (TR) signaling pathway (AID 743065); note: nearly all actives have a fitted effect of over 55% in size
Summary of the method: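 Antagonism measured as loss of luciferase signal in GH3 cells stably carrying a TRE-luciferase reporter, co-treated with compound and T3 (1 nM final) for 23.5 h at 37 C. Viability was read in the same well by CellTiter-Fluor.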

[3] = test system: thyroid hormone receptor (rat, GH3 cells); experiment: qHTS assay to identify small molecule agonists of the thyroid receptor (TR) signaling pathway (AID 743066; calls by dose curve)
[4] = target: Estrogen receptor (Homo sapiens) (UniProt P03372); experiment: qHTS assay to identify small molecule antagonists of the estrogen receptor alpha (ER-alpha) signaling pathway (AID 743069; active = well fitted curve in the direction sought with a large enough effect in the signal ratio in the repeat runs, not every such curve was filed as active; the % refers to the signal ratio)
Estrogen receptor (Homo sapiens), sequence (P03372 whole entry, looked up): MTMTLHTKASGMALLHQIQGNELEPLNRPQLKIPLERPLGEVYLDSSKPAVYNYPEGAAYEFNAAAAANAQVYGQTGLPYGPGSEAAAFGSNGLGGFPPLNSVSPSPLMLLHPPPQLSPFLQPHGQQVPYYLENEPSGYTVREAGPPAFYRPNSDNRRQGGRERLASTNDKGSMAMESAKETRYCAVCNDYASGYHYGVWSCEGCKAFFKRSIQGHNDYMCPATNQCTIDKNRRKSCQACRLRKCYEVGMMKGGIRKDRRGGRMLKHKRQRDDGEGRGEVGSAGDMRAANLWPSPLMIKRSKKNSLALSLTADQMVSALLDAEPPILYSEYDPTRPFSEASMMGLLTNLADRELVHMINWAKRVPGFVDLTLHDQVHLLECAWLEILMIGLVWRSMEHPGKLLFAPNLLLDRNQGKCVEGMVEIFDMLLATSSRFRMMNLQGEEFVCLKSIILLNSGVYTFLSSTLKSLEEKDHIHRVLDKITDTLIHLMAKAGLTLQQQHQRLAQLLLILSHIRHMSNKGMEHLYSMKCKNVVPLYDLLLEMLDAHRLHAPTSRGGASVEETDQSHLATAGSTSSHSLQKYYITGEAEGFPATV
Summary of the method: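 Antagonist mode: compounds in DMSO were co-added with 17beta-estradiol to ER-alpha-bla HEK293 cells (2% charcoal-stripped serum) and left 18 h at 37C. Reporter inhibition was measured as FRET fluorescence after 2 h LiveBLAzer substrate at room temperature.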

[5] = qHTS assay to identify small molecule antagonists of the estrogen receptor alpha (ER-alpha) signaling pathway - cell viability counter screen (AID 743074; calls by dose curve;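 note: HEK293 cells carrying ER-alpha-UAS-bla reporter stimulated with 17beta-estradiol; nearly all actives have a fitted effect of over 45% in size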)
[6] = target: Estrogen receptor (Homo sapiens) (UniProt P03372); experiment: qHTS assay to identify small molecule agonists of the estrogen receptor alpha (ER-alpha) signaling pathway (AID 743075; calls by dose curve;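 note: HEK293 GripTite cells with ER-alpha and UAS-driven beta-lactamase reporter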)
[7] = target: Estrogen receptor (Homo sapiens) (UniProt P03372); experiment: qHTS assay to identify small molecule agonists of the estrogen receptor alpha (ER-alpha) signaling pathway using the BG1 cell line (AID 743079); settings: BG1Luc4E2 cells, ERE-luciferase agonist, 22 h; activation: at 70.3 µM (top of the series); note: nearly all actives have a fitted effect of over 20% in size; note: potency is the fitted concentration of half-maximal effect
[8] = qHTS assay to identify small molecule antagonists of the estrogen receptor alpha (ER-alpha) signaling pathway using the BG1 cell line (AID 743080; calls by dose curve;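 note: BG1 cells stimulated with 17beta-estradiol alongside compound; nearly all actives have a fitted effect of over 25% in size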)
Summary of the method: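 Endogenous full-length ER-alpha in BG1-Luc-4E2 cells drives a stably integrated 4×ERE luciferase gene; compounds were tested against 17beta-estradiol over 21.5 h, with luminescence and multiplexed viability fluorescence recorded.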

[9] = qHTS assay to identify small molecule antagonists of the estrogen receptor alpha (ER-alpha) signaling pathway using the BG1 cell line - cell viability counter screen (AID 743081);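 note: compound given together with 17beta-estradiol as the ER stimulus; nearly all actives have a fitted effect of over 45% in size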
[10] = target: Aromatase (Homo sapiens) (UniProt P11511); experiment: qHTS assay to identify aromatase inhibitors (AID 743083); note: nearly all actives have a fitted effect of over 55% in size
Aromatase (Homo sapiens), sequence (P11511 whole entry, looked up): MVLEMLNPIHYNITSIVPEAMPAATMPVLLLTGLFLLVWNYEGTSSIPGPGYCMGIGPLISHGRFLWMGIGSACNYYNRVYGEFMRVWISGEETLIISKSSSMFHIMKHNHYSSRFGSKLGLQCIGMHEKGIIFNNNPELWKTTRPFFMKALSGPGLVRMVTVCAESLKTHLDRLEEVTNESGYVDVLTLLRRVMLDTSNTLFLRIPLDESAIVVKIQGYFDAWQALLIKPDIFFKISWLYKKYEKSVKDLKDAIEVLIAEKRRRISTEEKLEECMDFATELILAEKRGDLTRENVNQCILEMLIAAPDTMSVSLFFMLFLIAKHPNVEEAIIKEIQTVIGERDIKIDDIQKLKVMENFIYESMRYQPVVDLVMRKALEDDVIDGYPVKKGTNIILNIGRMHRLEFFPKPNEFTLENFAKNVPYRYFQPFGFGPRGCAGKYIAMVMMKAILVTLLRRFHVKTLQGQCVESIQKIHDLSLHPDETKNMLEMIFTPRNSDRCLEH

[11] = qHTS assay to identify aromatase inhibitors - cell viability counter screen (AID 743084);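 note: cells stimulated with testosterone during compound exposure; nearly all actives have a fitted effect of over 55% in size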
[12] = target: Aryl hydrocarbon receptor (Homo sapiens) (UniProt P35869); experiment: qHTS assay to identify small molecule that activate the aryl hydrocarbon receptor (AhR) signaling pathway (AID 743085);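 note: HG2L7.5c1 human HepG2 liver cells with stably integrated DRE-driven firefly reporter; nearly all actives have a fitted effect of over 15% in size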
Aryl hydrocarbon receptor (Homo sapiens), sequence (P35869 whole entry, looked up): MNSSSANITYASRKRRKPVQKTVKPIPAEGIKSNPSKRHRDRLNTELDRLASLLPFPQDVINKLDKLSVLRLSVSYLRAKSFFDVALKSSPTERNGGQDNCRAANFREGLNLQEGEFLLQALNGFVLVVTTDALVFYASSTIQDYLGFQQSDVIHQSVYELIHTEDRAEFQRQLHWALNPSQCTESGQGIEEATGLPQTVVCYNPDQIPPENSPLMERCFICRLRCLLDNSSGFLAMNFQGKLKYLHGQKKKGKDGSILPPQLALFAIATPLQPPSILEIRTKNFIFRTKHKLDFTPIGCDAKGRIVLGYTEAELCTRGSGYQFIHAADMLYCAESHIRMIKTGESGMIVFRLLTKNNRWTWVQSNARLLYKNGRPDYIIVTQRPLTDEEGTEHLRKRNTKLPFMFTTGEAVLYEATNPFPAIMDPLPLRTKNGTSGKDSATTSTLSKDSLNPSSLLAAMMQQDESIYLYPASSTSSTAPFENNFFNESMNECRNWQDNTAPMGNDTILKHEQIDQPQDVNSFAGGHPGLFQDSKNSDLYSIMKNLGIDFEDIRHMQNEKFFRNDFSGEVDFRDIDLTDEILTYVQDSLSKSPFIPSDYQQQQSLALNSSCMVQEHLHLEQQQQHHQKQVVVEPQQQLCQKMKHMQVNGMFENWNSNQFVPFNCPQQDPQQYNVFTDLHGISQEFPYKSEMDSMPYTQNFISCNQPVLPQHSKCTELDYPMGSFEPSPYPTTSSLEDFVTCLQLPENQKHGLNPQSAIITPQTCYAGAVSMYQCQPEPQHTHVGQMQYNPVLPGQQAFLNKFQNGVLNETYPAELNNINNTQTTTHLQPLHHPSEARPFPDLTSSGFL
Summary of the method: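 Reporter assay in engineered HepG2 line HG2L7.5c1, whose plasmid carries twenty dioxin responsive elements upstream of firefly luciferase. Treatment lasted 24 h at 37C; ONE-Glo luminescence gauged induction.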

[13] = qHTS assay to identify small molecule that activate the aryl hydrocarbon receptor (AhR) signaling pathway - cell viability counter screen (AID 743086);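 note: HepG2 liver cells carrying the AhR DRE luciferase reporter; nearly all actives have a fitted effect of over 45% in size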
Summary of the method: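 Cytotoxicity counter screen: CellTiter-Fluor signal (30 min, 37 C) in 4000 HepG2 cells/well carrying the DRE-luciferase reporter, following 24 h compound exposure at 37 C.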

[14] = target: Peroxisome proliferator-activated receptor gamma (Homo sapiens) (UniProt P37231); experiment: qHTS assay to identify small molecule agonists of the peroxisome proliferator-activated receptor gamma (PPARg) signaling pathway (AID 743094; active = well fitted activation curve with a large enough effect in the signal ratio in the repeat runs, not every such curve was filed as active; the % refers to the signal ratio)
Peroxisome proliferator-activated receptor gamma (Homo sapiens), sequence (P37231 whole entry, looked up): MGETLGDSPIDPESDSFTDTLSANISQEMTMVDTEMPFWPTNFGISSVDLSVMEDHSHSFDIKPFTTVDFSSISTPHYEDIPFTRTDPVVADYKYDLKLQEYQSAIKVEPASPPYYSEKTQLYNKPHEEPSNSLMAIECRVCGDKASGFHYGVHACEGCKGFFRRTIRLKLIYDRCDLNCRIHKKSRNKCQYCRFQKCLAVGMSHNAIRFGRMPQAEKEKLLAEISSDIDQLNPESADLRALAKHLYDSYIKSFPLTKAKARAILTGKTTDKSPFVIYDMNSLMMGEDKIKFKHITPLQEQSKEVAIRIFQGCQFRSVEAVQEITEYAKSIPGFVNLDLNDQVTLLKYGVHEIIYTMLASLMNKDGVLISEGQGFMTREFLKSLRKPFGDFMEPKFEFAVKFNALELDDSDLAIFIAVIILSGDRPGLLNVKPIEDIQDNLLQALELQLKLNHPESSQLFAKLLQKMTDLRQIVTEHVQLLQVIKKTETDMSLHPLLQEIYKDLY
Summary of the method: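 Cells from the PPARg UAS-bla HEK293H line are plated and incubated 5 h at 37C. Compounds in DMSO are pinned in and left 17 h at 37C. LiveBLAzer B/G substrate is then added for 1 h at room temperature before fluorescence is measured.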

[15] = qHTS assay to identify small molecule phospholipidosis (PLD) inducers (AID 1259344; active = well fitted curve in the direction sought with a large enough effect; an effect the other way counts as inactive or inconclusive)
Summary of the method: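 Phospholipid accumulation was scored by imaging: fixed, Hoechst-counterstained HepG2 cells stained with LipidTOX Red after 24 h compound exposure at 37 C. Read-outs were pit count and pit intensity per well or per cell, with amiodarone and DMSO controls.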

[16] = target: Nuclear receptor subfamily 1 group I member 2 (Homo sapiens) (UniProt O75469); experiment: Human pregnane X receptor (PXR) activation by small molecules, qHTS assay (AID 1346985); note: nearly all actives have a fitted effect of over 40% in size
Summary of the method: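 DPX-2 cells (HepG2 co-transfected with a PXR response element and a CYP3A4-promoter luciferase construct) were seeded at 2,000 per well, rested 5 hr at 37C, then exposed to DMSO-dissolved compounds for 24 hr. Activation was read as luciferase luminescence.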

Row | Compound | Potency [1] | Potency [2] | Potency [3] | Potency [4] | Potency [5] | Potency [6] | Potency [7] | Potency [8] | Potency [9] | Potency [10] | Potency [11] | Potency [12] | Potency [13] | Potency [14] | Potency [15] | PLD induction [15] | Potency [16]
1 | CO[C@@H]1[C@@H](O[C@@H]2O[C@H](C)[C@@H](O[C@H]3C[C@@](C)(O)[C@@H](OC(=O)CC(C)C)[C@H](C)O3)[C@H](N(C)C)[C@H]2O)[C@@H](CC=O)C[C@@H](C)[C@@H](O)/C=C/C=C/C[C@@H](C)OC(=O)C[C@H]1O | inactive | inactive | inactive | inactive | inactive | inactive | 13.3 µM (active) | inactive | inactive | inactive | inactive | inactive | inactive | inactive | inactive | – | –
2 | NCCCNCCCCNC(=O)C(O)NC(=O)CCCCCCN=C(N)N (stereo not given) | inactive | inactive | inactive | inactive | inactive | inactive | inactive | inactive | – | inactive | inactive | inactive | inactive | inactive | – | -1.69% [at 7.66 µM] | –
3 | COCC1=C(C(=O)OC(C)OC(=O)OC(C)C)N2C(=O)[C@@H](NC(=O)/C(=N\OC)c3csc(N)n3)[C@H]2SC1 (stereo not given in full) | inactive | inactive | inactive | inactive | inactive | inactive | inactive | inactive | inactive | inactive | inactive | inactive | inactive | inactive | inactive | – | –
4 | CC1=C(/C=C/C(C)=C/C=C/C(C)=C/C=C/C=C(C)/C=C/C=C(C)/C=C/C2=C(C)C[C@@H](O)CC2(C)C)C(C)(C)C[C@H](O)C1 | 29.8 µM (active) | – | – | – | inactive | – | – | – | inactive | – | – | – | inactive | – | inactive | – | inactive
5 | O=S(=O)(O)Oc1ccc(C(c2ccc(OS(=O)(=O)O)cc2)c2ccccn2)cc1 | inactive | inactive | inactive | inactive | inactive | inactive | inactive | inactive | – | inactive | inactive | inactive | inactive | inactive | inactive | – | –
6 | CCCCCCCCCCCCCCCC(=O)O[C@@H]1[C@@H](O)[C@@H](O)[C@@H]([C@H](NC(=O)[C@@H]2C[C@@H](CCC)CN2C)[C@H](C)Cl)O[C@@H]1SC | inactive | inactive | inactive | inactive | inactive | inactive | inactive | inactive | inactive | inactive | inactive | inactive | inactive | inactive | inactive | – | –
7 | CS(=O)(=O)NC(=O)CCC/C=C\C[C@H]1C(=O)C[C@@H](O)[C@@H]1/C=C/[C@H](O)COc1ccccc1 | inactive | inactive | inactive | inactive | inactive | inactive | inactive | – | – | inactive | inactive | inactive | inactive | inactive | inactive | – | –
8 | OC(CN1CCCCC1)c1cc(-c2ccccc2)on1 (stereo not given) | inactive | inactive | inactive | inactive | inactive | inactive | 23.7 µM (active) | – | inactive | inactive | inactive | – | – | inactive | inactive | – | –
9 | CC[C@H]1OC(=O)[C@H](C)[C@@H](O[C@H]2C[C@@](C)(OC)[C@@H](O)[C@H](C)O2)[C@H](C)[C@@H](O[C@@H]2O[C@H](C)C[C@H](N(C)C)[C@H]2O)[C@](C)(O)C[C@@H](C)[C@@H]2N[C@@H](COCCOC)O[C@@H]([C@H]2C)[C@]1(C)O | inactive | inactive | inactive | inactive | inactive | inactive | inactive | inactive | inactive | inactive | inactive | – | inactive | inactive | inactive | – | –
10 | C[C@H](CSC(=O)c1ccccc1)C(=O)N1C[C@@H](Sc2ccccc2)C[C@H]1C(=O)O | inactive | inactive | inactive | inactive | inactive | inactive | inactive | inactive | inactive | inactive | inactive | inactive | inactive | inactive | inactive | – | –
11 | CN(C(=O)CO)c1c(I)c(C(=O)NCC(O)CO)c(I)c(C(=O)NCC(O)CO)c1I (stereo not given) | inactive | inactive | inactive | inactive | inactive | inactive | inactive | inactive | inactive | inactive | inactive | inactive | inactive | inactive | inactive | – | –
12 | CCCC(CCC)C(N)=O | inactive | inactive | inactive | inactive | inactive | inactive | inactive | inactive | – | inactive | inactive | – | inactive | inactive | – | 0.287% [at 7.66 µM] | –
13 | O=C(O)c1cccc(/C=C2/C[C@@H]3[C@@H](/C=C/[C@@H](O)C4CCCCC4)[C@H](O)C[C@@H]3O2)c1 | inactive | inactive | inactive | inactive | inactive | inactive | inactive | inactive | inactive | inactive | inactive | inactive | inactive | – | inactive | – | –
14 | NCCC(=O)[N-][C@@H](Cc1cnc[nH]1)C(=O)O.[Zn] | inactive | inactive | inactive | inactive | inactive | inactive | inactive | inactive | inactive | inactive | inactive | inactive | inactive | inactive | inactive | – | –
